# Cdc42 wt = modulators (inhibitors or activators) of GTP binding to human Cdc42 wildtype. GST-Cdc42 beads, Bodipy-GTP binding, flow cytometry; actives lie on both sides. percent activity (GTP binding), % at 10 µM. 190,000 tested, 0.2% active;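 active means percent activity GTP binding at least 20 points away from the 100% baseline, either down as inhibitor or up as activator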;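 further: median bead fluorescence of bound Bodipy-FL-GTP at 100 nM; 0% = excess unlabeled GTP control and 100% = no compound control; below 100% means less GTP binding so inhibitor and above means activator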
# Target sequence (P60953 whole entry, looked up): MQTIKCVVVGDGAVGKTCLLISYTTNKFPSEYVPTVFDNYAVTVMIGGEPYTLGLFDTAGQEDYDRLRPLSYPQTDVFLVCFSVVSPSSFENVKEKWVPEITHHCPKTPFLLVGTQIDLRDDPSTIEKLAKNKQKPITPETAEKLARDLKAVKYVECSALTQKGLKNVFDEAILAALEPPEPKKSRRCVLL
# Rab7 wt GTP bind = alters GTP binding to wildtype dog Rab7 | GTP binding activity (percent of control), % at 10 µM | 190,000 tested, 0.055% active | GST-Rab7 beads, fluorescent GTP binding, flow cytometry; actives lie on both sides; untreated = 100%, excess cold GTP = 0%;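 active means fluorescent GTP binding to Rab7 beads changed by at least 20 points from the 100% baseline, either direction, mostly lower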;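 further: median green fluorescence of bound Bodipy-FL-GTP per Rab7 bead population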
# Rab2A wt mod = changes GTP binding to wildtype dog Rab2A, up or down; GTP binding activity, % at 10 µM; P61105; 190,000 tested, 0.19% active; GST-Rab2 wt beads, Bodipy-GTP binding, flow cytometry; AID 760;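 active means GTP binding activity at least 20 points away from 100%, either lowered or raised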;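 further: 0% = beads with excess unlabeled GTP and 100% = no-compound control corrected for plate trend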
# Rac1 act GTP bind = alters GTP binding to activated mutant human Rac1. GST-Rac1 activated beads, fluorescent GTP binding, flow cytometry; actives lie on both sides; 100% means binding = to untreated wells. P63000. 190,000 tested, 0.11% active. percent activity (GTP binding), % at 10 µM. AID 764;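 active means GTP binding at least 20 percentage points away from the 100% baseline, in either direction, so actives lie on both sides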
# HRas wt GTP = modulators of GTP binding to human HRas wildtype. AID 759. P01112. 190,000 tested, 0.14% active. GST-Ras wt beads, Bodipy-FL-GTP binding, flow cytometry; actives lie on both sides. GTP binding activity, % at 10 µM;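 active means GTP binding activity at least 20% away from the 100% baseline, either lowered as inhibitor or raised as activator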;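 further: 0% = unlabeled GTP competition control and 100% = no-compound control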
# Target sequence (P01112 whole entry, looked up): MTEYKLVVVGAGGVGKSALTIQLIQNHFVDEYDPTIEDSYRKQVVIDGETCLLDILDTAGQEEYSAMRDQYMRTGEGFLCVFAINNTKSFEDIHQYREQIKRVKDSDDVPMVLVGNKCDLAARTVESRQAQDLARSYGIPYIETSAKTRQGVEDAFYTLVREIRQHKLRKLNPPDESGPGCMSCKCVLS
# Rac1 wt modul = modulators of human Rac1 wildtype GTP binding | P63000 | GST-Rac1 beads, fluorescent GTP binding, flow cytometry; actives lie on both sides; 0 = cold GTP competed, 100 = untreated | GTP binding activity (% of control), % at 10 µM | 190,000 tested, 0.27% active;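 active means GTP binding activity at least 20 points away from the 100% control level, either lower or higher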
# * hit, by the source's call; ? = inconclusive; [ ] = dose if it differs, or a comment. A selection: hits, their analogues and other compounds. The true share with any hit is near 0.4%.
SMILES,Cdc42 wt,Rab7 wt GTP bind,Rab2A wt mod,Rac1 act GTP bind,HRas wt GTP,Rac1 wt modul
CNc1ccccc(-c2ccc3ccccc3n2)c1=O,100,96,98,102,98,105
Cc1cc(C)n2nc(SCCOc3ccccc3)nc2n1,82,93,83,88,84,78*
Cc1ccc(-c2ccc(/C=C3\SC(N4CCOCC4)=NC3=O)o2)cc1,87,90,88,90,85,76*
COc1ccc2c3c(cccc13)C(=O)N(O)C2=O,91,89,82,90,84,79*
O=C(C#Cc1ccccc1)c1ccc([N+](=O)[O-])cc1,82,94,86,77*,86,90
CN(C)S(=O)(=O)c1cccc(NC(=O)c2cc3c(=O)n4ccccc4nc3s2)c1,96,93,87,96,89,91
COC(=O)c1c(N2C(=O)[C@H]3[C@@H](C2=O)[C@]2(C(=O)Nc4c2ccc(C)c4C)N2CCC[C@@H]32)sc(C)c1C,110,131*[activator],129*[activator],114,123*[activator],124*[activator]
Cc1ccc(Nc2n[nH]c(C)c2[N+](=O)[O-])c(C)c1,116,?,192*[activator],?,154*[activator],111
COc1ccc(-c2cnc[nH]2)cc1,97,100,96,95,97,99
O=C(CCn1c(=O)[nH]c2ccsc2c1=O)NCc1ccc(F)cc1,98,104,97,95,99,96
Cc1ccccc1C(=O)Nc1cccc(C(=O)N/N=C/c2cc(Cl)cc([N+](=O)[O-])c2O)c1,76*,90,77*,74*,80,81
COC1=CCC2([N+](=O)[O-])CN(CCO)CC1([N+](=O)[O-])C2 (stereo unspecified),103,104,100,100,101,102
CCOC(=O)N1CCN(C(=O)/C=C/c2cccc([N+](=O)[O-])c2)CC1,96,98,96,96,98,98
CC1=CCC[C@@H]2[C@@](C)(CC/C(C)=C/C(=O)O)[C@H](C)CC[C@@]12C,97,99,101,98,98,100
O=C(O)c1cn(CCOc2ccccc2Cl)c2ccccc12,117,113,119,115,113,121*[activator]
CCOC(=O)c1cc2c(N)c(C(=O)c3ccc(Br)cc3)sc2[nH]c1=O,71*,90,71*,79*,74*,64*
CCOc1cc(/C=C(/C#N)c2nc3ccccc3[nH]2)ccc1OCc1ccc(C(=O)O)o1,77*,92,74*,86,76*,85
CCN1CCN(c2nc3c(c(=O)n(C)c(=O)n3C)n2Cc2cccc3ccccc23)CC1,116,102,111,101,108,120*[activator]
O=S(=O)(Nc1ncn[nH]1)c1ccc2ccccc2c1,121*[activator],112,110,113,113,126*[activator]
CCn1cc(C(=O)O)c(=O)c2cc(F)c(N/N=C/c3ccccc3[N+](=O)[O-])cc21,82,77*,58*,78*,63*,64*
Cc1cc2nc(/C(C#N)=C/c3ccncc3)[nH]c2cc1C,87,96,94,89,92,86
NC1=NC(=O)/C(=C/c2cn(CCC(=O)O)nc2-c2ccc(Cl)cc2)S1,85,89,81,85,81,77*
O=C(N/N=C/c1c(O)n(Cc2ccccc2)c(=O)c2ccccc12)c1cccnc1,65*,93,71*,68*,78*,55*
O=C(COc1ncnc2cc([N+](=O)[O-])ccc12)NCCc1ccc(Cl)cc1,81,92,80,90,84,77*
CCOC(=O)COc1ccc(C(=O)CC)cc1OC,96,104,100,97,99,99
SMILES,Cdc42 wt,Rab7 wt GTP bind,Rab2A wt mod,Rac1 act GTP bind,HRas wt GTP,Rac1 wt modul
Cc1c(CCOC(=O)c2cccc([N+](=O)[O-])c2)sc[n+]1CC(=O)c1ccccc1,99,100,98,97,97,101
Cc1cc(-c2n[nH]c(=S)n2/N=C/C(Cl)=C/c2ccccc2)n[nH]1,92,77*,85,85,77*,85
CCN=C1S/C(=C\c2cn(CC)c3ccccc23)C(=O)N1CC,100,103,102,100,102,103
COC(=O)C1=C(C)NC(=O)/C1=C\c1cc(C)n(-c2ccccc2C)c1C,102,102,100,99,101,102
Cc1c(C(=O)N2CCc3ccccc3C2)oc2ccc(S(=O)(=O)N3CCCCCC3)cc12,105,108,112,108,111,131*[activator]
CN(C)c1ccnc(N(Cc2ccccc2)Cc2ccccc2)c1C#N,102,96,97,99,99,98
O=C(CNC(=O)Cc1ccccc1)N=Nc1c(O)n(Cc2ccc3c(c2)OCO3)c2ccccc12,90,90,78*,88,84,78*
Cc1ncc(CC(=O)n2cc(C(=O)c3cc(F)ccc3O)cn2)s1,97,97,97,98,98,99
O=S(=O)(Nc1nc2ccccc2[nH]1)c1ccc2ccccc2c1,94,92,93,90,93,95
COC(=O)/C=C/C(=O)Nc1cccnc1,101,96,101,99,99,103
Cc1sc2ncnc(N/N=C/c3ccc(O)cc3)c2c1C,93,88,77*,93,80,82
CN(C)S(=O)(=O)c1ccc(NC(=O)COC(=O)C2COc3ccccc3O2)cc1 (stereo unspecified),95,92,95,93,97,96
O=[N+]([O-])c1cc(Cc2ccccc2)cc(C=Nc2ccc(N3CCOCC3)cc2)c1O,78*,71*,64*,62*,77*,75*
O=C(O)COc1ccccc1/C=N/NC(=O)c1cccc(S(=O)(=O)Nc2cccc(Cl)c2)c1,82,94,82,82,87,75*
CCOC(=O)C1(CC2CCCCO2)CCN(S(=O)(=O)c2cccc(F)c2)CC1 (stereo unspecified),97,100,98,99,99,101
O=C(O)c1cc([N+](=O)[O-])ccc1NCc1ccccc1Cl,129*[activator],114,129*[activator],133*[activator],125*[activator],146*[activator]
S=c1[nH]nc(-c2ccco2)n1-c1ccccc1Cl,79*,88,85,79*,84,77*
COC(=O)c1cc2nc(-c3ccc(OC)c(OC)c3)cc(C(F)(F)F)n2n1,98,101,99,100,99,100
CN1CCN(S(=O)(=O)c2cccc(C(=O)NCc3ccccc3Cl)c2)CC1,96,101,98,95,96,99
O=C(COc1ncnc2cc([N+](=O)[O-])ccc12)NC(=O)NC1CCCCC1,80,90,79*,89,85,75*

# Bioassay records deposited in PubChem by NMMLSC.
